Assay results from PubChem BioAssay AID686979 (National Center for Advancing Translational Sciences (NCATS), 2013).
The whole screen tested about 420,000 compounds, of which about 50,000 (12%) were called active. Inconclusive results (about 26%) are left out. The call rests on the fitted dose curve; in most records, active means well fitted inhibition curve with a large enough effect; inconclusive means small, poorly fitted or top-dose-only effect; inactive means flat fitted curve, though single readings scatter. For the sample, actives were picked, then their nearest neighbours and some compounds at random.

Test: qHTS for Inhibitors of human tyrosyl-DNA phosphodiesterase 1 (TDP1): qHTS in cells in presence of CPT; further: nearly all actives have a fitted effect of over 55% in size
Conditions: chicken DT40 Tdp1-/-;hTDP1 cells + 20 nM CPT, ATP luminescence, 48 h; series mostly up to 46.2 µM; activity change, negative = growth inhibition: at the top concentration
Outline: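 Cell growth measured by CellTiter-Glo luminescence after a minimum 48 h, 37 C compound exposure with 20 nM CPT in Tdp1-knockout DT40 cells stably expressing hTDP1, seeded 400/well; qHTS titration format.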
On the % scale 0 is the no-effect control and ±100 the full control effect; potency means the concentration at half of the fitted maximal effect.

SMILES | activity change, negative = growth inhibition | Potency
COC(=O)CN1C(=O)[C@H]2[C@@H](/C=C/c3ccccc3)N3C(=O)CN(Cc4ccccc4)C(=O)[C@@]3(Cc3ccccc3)[C@H]2C1=O | -9.59% (inactive) | –
CC(=O)Nc1ccc(N2C(=O)CC(Sc3nccc(C)n3)C2=O)cc1 (configuration not stated) | -22.2% (inactive) | –
Cc1ccc(-c2nc3ccc(Cl)cn3c2Cc2ccccc2)cc1 | – | 20.6 µM (active)
COC(=O)c1ccc(Cn2c(SCC(=O)N(C)c3ccccc3)nc3ccccc32)cc1 | – | 20.6 µM (active)
COC(=O)[C@]12CCCCC=C1N(Cc1ccccc1)C(=O)[C@H](CC(=O)NCc1ccc(C)o1)C2 | -20% (inactive) | –
COc1ccccc1C(=O)NCCC(=O)NC(C)CCc1ccccc1 (configuration not stated) | -16.7% (inactive) | –
C=C1c2cccc(OC)c2O[C@H](C(=O)OCC)[C@@H]1CCCCCC | -20.2% (inactive) | –
Cc1cc(F)ccc1NC1(c2ccccc2)C(=O)c2ccccc2C1=O | 3.73% (inactive) | –
O=C(c1[nH]ncc1-c1ccc(Cl)cc1)C1CO1 (configuration not stated) | – | 1.03 µM (active)
C=CCNc1scc(-c2ccccc2)[n+]1CC=C | -12.3% (inactive) | –
COc1cccc(-c2cccc(NC(=O)C3CCN(C4CCC4)CC3)c2)c1 | 0.465% (inactive) | –
O=C(CSc1nnc(Cc2ccccc2)n1-c1ccccc1)N1CCOCC1 | 5.04% (inactive) | –
Cc1ccc(-c2cc(-c3coc4ccccc4c3=O)c3c(n2)-c2cc(Cl)ccc2OC3)cc1 | 0.49% (inactive) | –
CCOc1n[nH]c(-c2ccccc2)n1 | -5.81% (inactive) | –
O=C1CCC(=O)N1CCC(=O)N(C(=O)NC1CCCCC1)C1CCCCC1 | 3.74% (inactive) | –
NC(=O)N1CCCC1C(=O)Nc1ccc(Cl)c(Cl)c1 (configuration not stated) | -26.9% (inactive) | –
O=C(CN(CC1CCCO1)C(=O)CNS(=O)(=O)c1ccc(F)cc1)NCc1ccco1 (configuration not stated) | 3.31% (inactive) | –
COc1cc(NC(=O)Cn2c(=O)n(Cc3ccco3)c(=O)c3oc4ccccc4c32)cc(OC)c1 | -3.53% (inactive) | –
CN(Cc1nc2ccccc2s1)C(=O)c1ccc(F)cc1 | -8.72% (inactive) | –
O=C(CSc1oc(-c2ccccc2)nc1S(=O)(=O)c1ccc(Br)cc1)NC1CCCCC1 | 1.11% (inactive) | –
Cc1cc(NC(=O)CCC(=O)N(Cc2ccccc2)C(C(=O)NC2CCCC2)c2ccc(C)o2)no1 (configuration not stated) | -23.4% (inactive) | –

SMILES | activity change, negative = growth inhibition | Potency
O=C(O)c1ccc2c(c1)N(Cc1ccc(F)cc1)C(=O)c1ccccc1S2=O (configuration not stated) | – | 11.6 µM (active)
COc1ccc(CNc2nc(NCc3ccc(OC)cc3)c3ncn(C4CCCC4)c3n2)cc1 | – | 3.26 µM (active)
CN(C)CC(C)(C)CNC(=O)c1cc(Br)cc(Br)c1O | -3.33% (inactive) | –
CCSc1nc2sc3c(c2c(=O)[nH]1)CC(C)(C)OC3 | -6.76% (inactive) | –
Cc1ccc(-c2cn3c(n2)sc2cc(C(=O)NCc4cccs4)ccc23)c(C)c1 | – | 23.1 µM (active)
O=C(COC(=O)c1ccccc1SCC(=O)N1CCCC1)Nc1ccccc1OC(F)F | -0.557% (inactive) | –
O=C(Nc1cccnc1)c1ccc(Cl)c([N+](=O)[O-])c1 | 10% (inactive) | –
CC(C)Oc1cc(F)ccc1-c1cc(C(=O)Nc2cccc(Cl)c2)[nH]n1 | – | 18.4 µM (active)
OCCN1CCN(c2nnc(-c3ccccc3)c3ccccc23)CC1 | -7.45% (inactive) | –
CCN(CC)CCCN1C(=O)C(=O)/C(=C(/O)c2c(C)nc3ccccn23)C1c1ccc(C)o1 (configuration not stated) | -12.8% (inactive) | –
O=C(Nc1cccc(F)c1)N1CCC2(CC1)CCN(S(=O)(=O)c1ccccc1)CC2 | -27.3% (inactive) | –
COCCNC(=O)CSc1nc(N)c(NC(=O)c2ccco2)c(=O)[nH]1 | 3.53% (inactive) | –
CCOC(=O)N1CCC(NC(=O)CCc2ccccc2)CC1 | -3.28% (inactive) | –
Cc1ccc2c(C(=O)CN3CCCC3)c(C)[nH]c2c1 | -19.6% (inactive) | –
CC1(C(=O)NS(=O)(=O)c2ccccc2)CCN1C(=O)c1ccccc1 (configuration not stated) | 5.22% (inactive) | –
Cc1c(C(=O)N2CCCc3ccccc32)oc2ccccc12 | -15.4% (inactive) | –
Cc1oc2ccc(O)c(CN3CCOCC3)c2c1C(=O)Nc1cccc(Cl)c1C | – | 11.6 µM (active)
Cc1ccccc1CSc1nnc(-c2ccccc2)c(=O)[nH]1 | 6.06% (inactive) | –
COc1ccc(/C=C2\CCc3ccccc3C2=O)c(OC)c1OC | – | 23.1 µM (active)
Cc1ccc(C)c(NC(=O)Cn2ccn(-c3ccc(F)cc3)c(=O)c2=O)c1 | 8.32% (inactive) | –
O=S(=O)(Nc1ccc(-c2ccc(N3CCOCC3)nn2)cc1)c1cc(Cl)ccc1Cl | -17.8% (inactive) | –

SMILES | activity change, negative = growth inhibition | Potency
O=C(CCn1c(=O)c2ccccc2n(Cc2ccc(Cl)cc2)c1=O)NCc1ccc2c(c1)OCO2 | -29.2% (inactive) | –
COC(=O)c1ccc(NC(=O)c2cc(S(=O)(=O)N3CCC(C)CC3)cn2C)cc1 | 2.23% (inactive) | –
CC(C)C(=O)NC(NC(=S)NC1CCS(=O)(=O)C1)C(Cl)(Cl)Cl (configuration not stated) | -3.75% (inactive) | –
Cc1ccc(N(C(=O)c2snc(C(N)=O)c2N)C(C(=O)NCC2CCCO2)c2c[nH]c3ccccc23)cc1 (configuration not stated) | – | 4.61 µM (active)
CCCc1nc2ccccc2c(=O)n1/N=C/c1ccc(O)c(O)c1 | – | 11.6 µM (active)
COC(=O)c1ccccc1NC(=O)c1ccc(COc2ccccc2Cl)o1 | -21.6% (inactive) | –
CCOC(=O)c1c(NC(=O)/C(C#N)=C/c2ccccc2)sc2c1CCC2 | -3.28% (inactive) | –
C=CC(C1=CC(=O)C=CC1=O)c1ccc(O)cc1 (configuration not stated) | – | 1.64 µM (active)
CC(C)C(=O)Nc1nnc(Sc2ccc(N(C)C)cc2)s1 | -0.75% (inactive) | –
O=C(CNC(=O)[C@@H]1Cc2ccccc2CN1)NC1CCCCC1 | -2.66% (inactive) | –
COC(=O)c1c(OCc2ccc(F)cc2)cc(=O)n2c1CCN(Cc1ccc3cccnc3c1)CC2 | 8.77% [at 9.04 µM] (inactive) | –
CC1(C)O[C@H]2CC(=O)OCC23[C@H]2CC[C@@]4(C)[C@H](c5ccoc5)OC(=O)[C@H]5O[C@]54[C@]2(C)C(=O)C[C@@H]13 (some centres not stated) | 4.62% (inactive) | –
C[C@H]1CN([C@@H](C)CO)C(=O)Cc2cc(NS(C)(=O)=O)ccc2O[C@@H]1CN(C)CC1CC1 | -3.44% (inactive) | –
O=C(COC(=O)c1ccc(F)c(S(=O)(=O)N2CCOCC2)c1)NCc1ccc2c(c1)OCO2 | -23% (inactive) | –
C[C@H](CO)N1C[C@H](C)[C@@H](CN(C)C(=O)c2cnccn2)Oc2ncc(Br)cc2C1=O | -4.57% (inactive) | –
Cc1ccc(Nc2nc(CSc3nnnn3-c3ccccc3)cc(=O)[nH]2)cc1 | – | 23.1 µM (active)
COc1ccc(-c2nc3ccccc3c(=O)n2CCc2ccc(O)cc2)cc1 | – | 14.6 µM (active)
CCNC(=O)C1CCCN(C(=O)c2cc(F)ccc2C)CC1 (configuration not stated) | -17.5% (inactive) | –
COCCCn1c(SCC(=O)Nc2oc(C)c3c(C)n[nH]c(=O)c23)nc2sc3c(c2c1=O)CCC3 | -19.5% (inactive) | –
COc1ccc(/C=C/c2nnc(NC(=O)C(C)C)s2)cc1 | -1.28% (inactive) | –
